# Experimental data taken from PubChem BioAssay AID623868 (Vanderbilt High Throughput Screening Facility, 2012).
# In all, about 2,100 compounds went through this assay and about 760 (36%) were called active. Only a sample is shown. A number with no mark means an inactive call.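 The calls were made as follows: active = thallium-flux fluorescence traces judged by eye to show enhanced or reduced glutamate response, manual score 1 or -1, so both directions (some results past the limit were not filed as active); inactive = the rest, including fluorescent or raised-baseline compounds.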
# Test: thallium influx changes without GIRK channels – cell-based, HEK-293 rmGlu8, no GIRK, thallium flux, counter-screen for GIRK activator project, confirmation (AID 623868);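 also: extra codes mark interference with 3 for fluorescent and 4 for baseline rise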
# Settings: thallium flux fluorescence, at 10 µM, actives lie on both sides, codes: 1 enhancer, -1 blocker, 0 none, thallium stimulus containing EC20 glutamate
row,Compound,manual score
1,O=C(NC(=S)N1CCN(Cc2ccccc2)CC1)c1ccccc1,1 (active)
2,O=C(NNC(=O)c1cc(-c2ccccc2)n(-c2ccccc2)n1)c1cccc([N+](=O)[O-])c1,1 (active)
3,CC(=O)C1=C(C)NC(SCc2ccc(C#N)cc2)=C(C#N)C1c1ccco1 (stereo not given),0
4,Cc1noc(C)c1S(=O)(=O)N1CCC(Cc2ccccc2)CC1,0
5,COc1ccc(CNC(=O)C(C#N)c2nc3ccccc3nc2N2CCCC2)cc1 (stereo not given),3
6,CC(C)c1nc(=S)n(-c2ccccc2)[nH]1,1 (active)
7,O=[n+]1c2c(n([O-])c3cc(F)c(N4CCCC4)cc31)CCCC2,3
8,CC(=O)c1cccc(NC(=O)CCOc2ccccc2)c1,0
9,N#C/C(=N\Nc1ccc(Cl)cc1)C(=O)c1ccccc1,-1 (active)
10,O=C(COC(=O)c1cccc(N2C(=O)c3ccccc3C2=O)c1)Nc1ccccc1,0
11,O=C(NC(=S)Nc1ccc(N2CCCCC2)cc1)c1cccs1,1 (active)
12,CCc1nc(SCc2ccc(F)cc2)[nH]c(=O)c1C#N,3
13,COc1ccc(C(=O)NC(=S)N2CCCCC2)cc1,1 (active)
14,O=C(NCc1ccccc1)C(=O)Nc1nc(C23CC4CC(CC(C4)C2)C3)cs1,0
15,O=C(NC(=S)N1CCN(c2ccc(Cl)cc2[N+](=O)[O-])CC1)c1ccco1,1 (active)
16,CCOC(=O)C(CCCCOc1cccc(CC)c1)C(=O)OCC,0
17,CC1CC2=C(CC1/C=N/NC(N)=S)C(C)(C)CCC2 (stereo not given),0
18,Cc1ccc(S(=O)(=O)N2CCN(C)CC2)cc1-c1nnc2c3ccccc3c(C)nn12,0
19,Nc1nc2n(n1)C(c1cccs1)CC(c1ccc(F)cc1)N2 (stereo not given),0
20,O=C(Nc1nnc(-c2ccc3c(c2)CCCC3)o1)C1COc2ccccc2O1 (stereo not given),1 (active)
21,CCOC(=O)C1CCN(C(=O)CN(c2ccc(Cl)c(C(F)(F)F)c2)S(C)(=O)=O)CC1,-1 (active)
22,CC(C)(C)c1ccc(CN2C3=NCCCN3c3ccccc32)cc1,0
23,O=C(NC(=S)Nc1ccc2c(c1)OCO2)c1ccccc1,1 (active)
24,O=c1sc(N2CCN(c3ccccc3F)CC2)nc2ccsc12,0
25,CCn1c(-c2cc3c(C(F)(F)F)nn(C)c3s2)n[nH]c1=S,0
26,COC(=O)C(C)N(C(=O)c1cccc2ccccc12)c1c(C)cccc1C (stereo not given),-1 (active)
27,COC(=O)c1cc(OC)c(OC)cc1NC(=O)Nc1ccc(OC)cc1OC,0

row,Compound,manual score
1,O=C(Nc1nnc(-c2ccc3c(c2)CCCC3)o1)c1ccccc1Cl,1 (active)
2,CC(/C=N/n1c(-c2ccco2)n[nH]c1=S)=C\c1ccccc1,1 (active)
3,CC(=C/c1ccccc1)/C=N/n1c(-c2ccco2)n[nH]c1=S,1 (active)
4,COc1ccc(-n2nnnc2SCC(=O)N2CCOCC2)cc1,0
5,COc1ccc(NC(=O)NC(C)c2ccncc2)cc1OC (stereo not given),0
6,S=c1[nH]nc(-c2ccccn2)n1/N=C/c1ccc(Br)s1,1 (active)
7,Cc1ccc(C)c(C(=O)c2c(C)nc3sccn23)c1,0
8,CC1CCN(C(=S)NC(=O)c2ccccc2)CC1,0.5
9,C=CCN(CC=C)C(=S)NC(=O)/C=C/c1ccc(C)cc1,1 (active)
10,CCC(C)(C)n1nnnc1C(c1ccccn1)N1CCCCC1 (stereo not given),0
11,COc1ccccc1C(c1nnnn1CCc1ccccc1)N1CCCCCC1 (stereo not given),0
12,O=C(C1CCCN1S(=O)(=O)c1cccc2cccnc12)N1CCn2c1nc1ccccc12 (stereo not given),0
13,Cc1cccc(-n2c(C)nc3sccc3c2=O)c1,0
14,O=C(c1cc2nc(-c3ccccc3)cc(-c3ccccc3)n2n1)N1CCN(C(=O)c2ccco2)CC1,-0.5
15,O=C1CCC(/C=C/c2ccccc2)=NN1Cc1ccc(Cl)c(Cl)c1,0
16,CCCCn1c(SCC(=O)NCc2ccco2)nc2ccccc2c1=O,1 (active)
17,CCOC(=O)C(CC)Sc1nnc(COc2ccc(C)cc2)n1-c1ccccc1 (stereo not given),3
18,COc1ccc(-n2ncc3c(NCc4cccs4)ncnc32)cc1,0
19,CCCCn1c(O)c(N=Nc2ccccn2)c2ccccc21,1 (active)
20,Cc1ccc(-c2nnn(CC(=O)NC3CC4CCC3C4)n2)cc1 (stereo not given),0
21,COc1ccc(-c2nnc3sc(C4CCCCC4)nn23)cc1OC,-0.5
22,CC1(C)Cc2ccccc2-c2nnc(SCC(=O)Nc3nc4ccccc4s3)n21,0
23,CCOC(=O)C(C(=O)OCC)c1cc(Br)c2noc3c2c1C(=O)c1ccccc1-3,3
24,CC(C)n1c(-c2ccc(C(C)(C)C)cc2)n[nH]c1=S,1 (active)
25,CCCOC(=O)c1ccc(-c2c(C)noc2-c2ccc(OC)cc2O)o1,-1 (active)
26,CN1C=CC2=C(C#N)C(N)C(C#N)(C#N)C(c3ccccc3)C2C1 (stereo not given),3
27,CCCCn1c(=N)n(CC(O)COc2cccc(C)c2)c2ccccc21 (stereo not given),0

row,Compound,manual score
1,CCOc1ccc(OCCSc2nc3ccccc3[nH]2)cc1,0
2,O=C(N/N=C(\c1ccccc1)c1cccnc1)C(O)(c1ccccc1)c1ccccc1,-1 (active)
3,CCOc1ccccc1Nc1nnc(Cc2ccccc2Cl)c(=O)[nH]1,0
4,CCOC(=O)C1=C(C)NC2=C(C(=O)C(C(=O)OCC)C(c3ccccc3OC)C2)C1c1ccccn1 (stereo not given),0
5,Cc1c(C)[n+](=O)c2c(n1[O-])CCC2,0
6,COc1ccc(C(=O)CC(=O)C(=O)NCCc2cccc(C)c2)cc1,0.5
7,Cn1cccc1/C=N/n1c(-c2ccc(C(C)(C)C)cc2)n[nH]c1=S,0
8,Clc1cccc(CSc2nnc(-c3ccccn3)n2Cc2ccco2)c1,-0.5
9,COc1cccc(NC(=O)CC2COc3ccccc3O2)c1 (stereo not given),0
10,Cc1cccc(NC(=O)NC(C)CCc2ccccc2)c1 (stereo not given),0
11,NC(=O)SCC(=O)Nc1ccc(Cl)cc1,0
12,O=c1c2cc(Cl)ccc2[nH]c(=S)n1Cc1cccs1,1 (active)
13,NC1=NC2(CCCCC2)n2c(nc3ccccc32)N1,0
14,O=C(OCCN1C(=O)c2cccc3c(N4CCOCC4)ccc(c23)C1=O)c1cccc(Cl)c1,3
15,CCCn1c(=N)n(CC(O)COc2cccc(C)c2)c2ccccc21 (stereo not given),0
16,COc1ccc(C(=O)NC(=S)N(Cc2ccccc2)Cc2ccccc2)cc1,1 (active)
17,CCOC(=O)Cc1csc(NC(=S)NC(=O)c2ccccc2C)n1,1 (active)
18,CCCC(c1c(C)n(C)n(-c2ccccc2)c1=O)c1c(C)n(C)n(-c2ccccc2)c1=O,0
19,COc1ccc(-c2nc(C#N)c(NCCCN(C)C)o2)cc1OC,0
20,Cc1c(C(=O)O)[nH]c2c1C(=O)CC(c1ccc(Cl)cc1)C2 (stereo not given),0
21,CCc1ccc(/C=C/C(=O)c2cc(Br)ccc(=O)c2O)cc1,1 (active)
22,CCCCN(C)CC(O)Cn1cc(/C=C/C(=O)c2cccs2)c2ccccc21 (stereo not given),3
23,Cc1cccc(OCC(=O)Nc2ccccc2N2CCN(C(=O)C(C)C)CC2)c1C,-1 (active)
24,c1ccc2c(c1)oc1c(N3CCN(Cc4ccc5c(c4)OCO5)CC3)ncnc12,0
25,O=C(O)C1C2C=CC3(CN(C4CCCC4)C(=O)C13)O2 (stereo not given),0
26,CCCCN(C)S(=O)(=O)c1ccc(C(=O)Nc2nnc(-c3cccs3)o2)cc1,1 (active)
27,C=CCN(CC=C)C(=S)NC(=O)c1ccc(-c2ccccc2)cc1,1 (active)

row,Compound,manual score
1,CCCCNC(=S)NC(=O)c1ccc([N+](=O)[O-])cc1,1 (active)
2,CCN(CC)S(=O)(=O)c1csc(C(=O)NCc2ccccc2)c1,0
3,Cc1ccc2cccc(NC(=S)NC(=O)c3ccn(C)n3)c2n1,0
4,COc1cc(OC)c2nc(C)c3c(c2c1)N(c1ccc(O)cc1)CC3,0
5,CCCCOc1cccc(OCCCC)c1C(=O)Nc1cc(C)on1,0
6,C=CCNC(=O)NC(=S)c1ccccc1,1 (active)
7,Cc1ccc(/C=N/n2c(-c3cccs3)n[nH]c2=S)cc1,1 (active)
8,C/C(=N/NC(=O)c1cc(Cl)ccc1O)C12CC3CC(CC(C3)C1)C2,0
9,NC(=O)SCC(=O)Nc1cccc(Cl)c1,0
10,CCOC(=O)c1[nH]c(C)c(C(=O)NC2CCCCC2)c1C,0
11,Clc1ccc2c(c1)-c1nnc(Br)n1-c1ccccc1S2,-1 (active)
12,COc1ccc(NC(=O)Nc2ccccc2C(=O)N2CCCC2)cc1,0
13,CCC1(C)Cc2c(sc3c2c(=O)n(C)c2nnc(SCc4ccc5c(c4)OCO5)n32)CO1 (stereo not given),0
14,CC1CCCCC1NC(=S)Nc1ccc(SC(F)F)cc1 (stereo not given),0
15,COc1ccc2nc(N=Nc3ccc(O)c4ccccc34)sc2c1,0
16,CCOc1ccc(N2C(=O)/C(=C/c3cc(OC)c(OC)c(OC)c3)N(CC(=O)OC)C2=S)cc1,0
17,Cc1ccc(C)c(NC(=S)NNC(=O)c2csc3c2CCCC3)c1,1 (active)
18,S=C(Nc1ccccc1)Nc1cc(Cl)ccc1Oc1ccccc1,0
19,CCc1cc(C(=O)NNC(=S)Nc2cc(C)ccc2C)cs1,1 (active)
20,c1cc2c(cc1C1=Nn3c(nnc3C3CCCCC3)SC1)OCO2,-1 (active)
21,Cc1nn2c(NCCCN(C)C)c3c(nc2c1-c1ccccc1)CCC3,0
22,O=C(c1cccc(F)c1)N1CCN(C(=O)c2cc(-c3ccc(Cl)cc3Cl)on2)CC1,0
23,CCc1cc(C(=O)NNC(=S)Nc2cccc(C)c2)cs1,1 (active)
24,O=C1CC(c2ccco2)Sc2nc3ccccc3n21 (stereo not given),0
